Measurements taken from PubChem BioAssay (NCATS).
Results filed as inconclusive are left out. Active and inactive are the calls of the source. Calls come from the whole dose curve; as a rule, active = well fitted inhibition curve with a large enough effect; inconclusive = small, poorly fitted or top-dose-only effect; inactive = no such curve, though single readings can be large or run the other way.

Test: qHTS assay for measurement of the activity of small molecule inhibitors on Zika virus induced Caspase-3 activity in human iPSC derived neural progenitor cells (hNPCs) (AID 1224857); note: % of control where 0% means no effect; nearly all actives have a fitted effect of over 65% in size
Settings: hNPCs ZIKV-induced caspase-3/7, Caspase-Glo luminescence, 6 h; series mostly up to 45.7 µM; activity change, negative = inhibition: at the top concentration
Text: National Center for Advancing Translational Sciences [NCATS]
Johns Hopkins University School of Medicine
Increase in the Caspase-3 activity indicates an activation of apoptosis cell death pathway caused by Zika virus infection in certain types of neuronal cells including human neural progenitor cells (hNPCs), astrocytes, and astrocytoma cell line (SNB-19). This cell-based caspase-3 activity assay measures the increased caspase-3 activity in the human iPSC derived neural progenitor cells (hNPCs) after a 6-hour Zika virus infection with a luminescence readout. A decrease in the luminescence signal in this assay by small molecule treatment indicates an inhibitory effect of that small molecule on the Zika virus induced caspase-3 activity that may correlate with its effect on reduction of Zika virus caused cell death.
The medium for hNPCs consists of DMEM/F12, N2 supplement (ThermoFisher, Cat.# 17502048), NEAA (ThermoFisher, Cat. # 11140050), 2 ug/ml heparin, 2 uM cyclopamine, and B27 (ThermoFisher, Cat. # 17504044). A Caspase-Glo 3/7 assay kit (catalog number G8092; Promega, Madison, WI) was used to detect caspase-3 activity induced by Zika virus infection in human cells. The reagent mixture was reconstituted as described in the protocol from the manufacturer. Polystyrene tissue culture treated and PDL coated white plates were obtained from Greiner Bio-One (Monroe, NC). Cells were seeded in 384- or 1536-well assay plates and cultured at 37 C with 5% CO2 for 16 to 20 hours. The typical cell seeding density in the 1536-well plate assay is 350 cells/well in 3 ul medium for hNPCs in tissue culture treated plates. Compounds were added to cells and incubated for one hour before addition of ZIKV solution to cells (2 FFU/cell). After incubation at 37 C with 5% CO2 for 6 hours, the reagent mixture of Caspase-Glo 3/7 assay kit was added to each well, followed by incubation at room temperature for 30 minutes. The luminescence intensity of the assay plates was measured using a ViewLux plate reader (PerkinElmer). Data were normalized by using the cell-containing wells without ZIKV as a negative control (0% induction of caspase 3/7 activity) and wells containing ZIKV infected cells (Caspase-3 activity induced) as a positive control (100% induction of caspase 3 activity). The percentage inhibitions of the increased Caspase-3 activity by small molecule inhibitors were then calculated.

SMILES | activity change, negative = inhibition
CC(CCc1ccccc1)NCC(O)c1ccc(O)c(C(N)=O)c1 (stereo not given) | 9.06% (inactive)
COc1cc(C=C2CCC/C(=C\c3ccc(O)c(OC)c3)C2=O)ccc1O | 5.79% (inactive)
CCC(=O)c1c(O)cc(O)cc1O | -1.63% (inactive)
c1ccc(CNCCNCc2ccccc2)cc1 | 16.9% (inactive)
Cc1ccc(O)c2ncccc12 | -3.77% (inactive)
CN1CCCC(CC2c3ccccc3Sc3ccccc32)C1 (stereo not given) | 6.29% (inactive)
c1ccc(OCc2ccc(CCCN3CCOCC3)cc2)cc1 | 20.6% (inactive)
Nc1ccc(C(=O)Nc2ccccc2N)cc1 | -2.73% (inactive)
CCCCCCC[N+](CC)(CC)CCCCc1ccc(Cl)cc1 | -1.76% (inactive)
COC(=O)C1=C(C)NC(C)=C(C(=O)O[C@@H]2CCCN(Cc3ccccc3)C2)[C@@H]1c1cccc([N+](=O)[O-])c1 | -4.29% (inactive)
O=C1CCC(c2ccc(-n3ccnc3)cc2)=NN1 | -19.5% (inactive)
CC(=O)O[C@H]1C[C@@H]2CC[C@@H]3[C@H](CC[C@@]4(C)[C@H]3C[C@H]([N+]3(C)CCCCC3)[C@@H]4OC(C)=O)[C@@]2(C)C[C@@H]1[N+]1(C)CCCCC1 | -3.46% (inactive)
O=C1OCCN1/N=C/c1ccc([N+](=O)[O-])o1 | -12.2% (inactive)
NC[C@H]1O[C@H](O[C@H]2[C@H](O[C@@H]3O[C@H](CO)[C@@H](O)[C@H]3O)C(O)[C@H](N)C[C@@H]2N)[C@H](N)[C@@H](O)[C@@H]1O (stereo not given in full) | 16.5% [at 9.06 µM] (inactive)
CC(C)C[C@H]1C(=O)N2CCC[C@H]2[C@]2(O)O[C@](NC(=O)[C@@H]3C=C4c5cccc6[nH]c(Br)c(c56)C[C@H]4N(C)C3)(C(C)C)C(=O)N12 | 17.8% (inactive)
CCCC(=O)Nc1ccc(OCC(O)CNC(C)C)c(C(C)=O)c1 (stereo not given) | -3.84% (inactive)
CC(C)N=C(N)/N=C(\N)Nc1ccc(Cl)cc1 | 7.42% (inactive)
CCC(C(=O)OCCN(CC)CC)c1ccccc1 (stereo not given) | -2.48% (inactive)
CNCCC(Oc1ccccc1C)c1ccccc1 (stereo not given) | -5.03% (inactive)
Cc1c(N(C)CS(=O)(=O)O)c(=O)n(-c2ccccc2)n1C | -30.4% (inactive)

SMILES | activity change, negative = inhibition
CN(C(=O)CN(CCO)CC(=O)N(C)C(C)(C)Cc1ccccc1)C(C)(C)Cc1ccccc1 | 6.21% (inactive)
CCCCN1CCCC1C(=O)Nc1c(C)cc(C)cc1C (stereo not given) | 12.1% (inactive)
C[C@]12CC[C@@H]3c4ccc(O)cc4CC[C@H]3[C@@H]1C[C@@H](O)[C@@H]2O | 3.98% (inactive)
CN(C)CC/C=C1/c2ccccc2COc2ccc(CC(=O)O)cc21 | -0.798% (inactive)
O=S1(=O)c2cccc3cccc(c23)N1CCCN1CCN(c2ccc(F)cc2)CC1 | -22.7% (inactive)
CC(=O)OCC(=O)[C@@]12OC(C)(C)O[C@@H]1C[C@H]1[C@@H]3C[C@H](F)C4=CC(=O)C=C[C@]4(C)[C@@]3(F)[C@@H](O)C[C@@]12C | 4.08% (inactive)
Cc1cc2c(cc1CC(=O)c1sccc1S(=O)(=O)Nc1onc(C)c1Cl)OCO2 | -1.77% (inactive)
CN1CCC[C@@H]1c1cccnc1 | 7.59% (inactive)
CCCC1O[C@@H]2C[C@H]3[C@@H]4CCC5=CC(=O)C=C[C@]5(C)[C@H]4[C@@H](O)C[C@]3(C)[C@]2(C(=O)CO)O1 (stereo not given in full) | 4.15% (inactive)
CCN(CC)CCNC(=O)COc1ccc(Cl)cc1 | 4.42% (inactive)
CCCCCCCCCCCCCCCC[N+](C)(C)CC | 46.9% (inactive)
CN(C/C=C/c1ccccc1)Cc1cccc2ccccc12 | 95.4% (inactive)
CCOC(=O)OC(C)OC1=C(C(=O)Nc2ccccn2)N(C)S(=O)(=O)c2ccccc21 (stereo not given) | -2.45% (inactive)
C=CCc1ccc(O)c(OC)c1 | 7.84% (inactive)
CN=C(NC#N)Nc1ccc(C2=NNC(=O)CC2C)cc1 (stereo not given) | 8.46% (inactive)
CC(=O)Nc1c(I)cc(I)c(C(=O)O)c1I | -4.23% (inactive)
O=C(O)CNC(=O)c1ccccc1 | 11.7% (inactive)
C=C(CC)C(=O)c1ccc(OCC(=O)O)c(Cl)c1Cl | -1.25% (inactive)
CCCCCCc1ccc(O)cc1O | 2% (inactive)
C#C[C@]1(OC(C)=O)CC[C@H]2[C@@H]3CCC4=C[C@@H](OC(C)=O)CC[C@@H]4[C@H]3CC[C@@]21C | -2.51% (inactive)
